# Cruzain noTriton – cruzain (T. cruzi) inhibition without detergent; Potency, µM, for inactives: max response, negative = inhibition, actives largely listed as inhibitors; AID 1476; purified cruzain, Z-FR-AMC fluorescence, no detergent; P25779; 200,000 compounds, 2.3% hits;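 further: plate controls were enzyme without inhibitor for no effect and buffer without enzyme for full effect; nearly all actives have a fitted effect of over 40% in size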
# Target sequence (P25779 123-467 limits assumed): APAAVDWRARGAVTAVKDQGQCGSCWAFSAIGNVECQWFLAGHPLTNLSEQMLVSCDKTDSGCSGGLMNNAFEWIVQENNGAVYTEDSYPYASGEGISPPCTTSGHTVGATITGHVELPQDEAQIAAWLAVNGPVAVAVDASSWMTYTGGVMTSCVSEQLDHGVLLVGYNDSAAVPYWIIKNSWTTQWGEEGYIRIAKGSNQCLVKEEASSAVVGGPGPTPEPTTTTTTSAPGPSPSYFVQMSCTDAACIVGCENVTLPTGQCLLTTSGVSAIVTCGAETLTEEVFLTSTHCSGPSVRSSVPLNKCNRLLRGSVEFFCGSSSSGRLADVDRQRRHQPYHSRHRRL
#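 Detergent-free condition (0.00005% Triton X-100) in acetate buffer pH 5.5 with DTT. 1.5 nM enzyme and compound were pre-mixed 15 min, then 2 uM Z-FR-AMC substrate added; reaction progress from fluorescence change between first and third reads (60 s).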
# Cruzain inh Det – blocks cruzain activity in presence of Triton detergent | P25779 | purified cruzain, Z-FR-AMC fluorescence, 0.01% Triton | Potency, µM, for inactives: max response, negative = inhibition, usual class: inhibitors | 200,000 compounds, 0.43% hits;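 further: plate controls were neutral wells for no effect and buffer without enzyme for full effect; nearly all actives have a fitted effect of over 40% in size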
#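 Compounds were screened in titration against cruzain (1.5 nM) with 0.01% Triton X-100 to counter colloidal aggregation. Activity was the AMC fluorescence increase over 60 s after adding 2 uM Z-FR-AMC at pH 5.5.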
# * = called active by the depositor; ? = inconclusive. Shown are actives, neighbours in structure and some others; about 2.6% of the full set was active somewhere. The call rests on the fitted dose curve; in most records, active means well fitted curve in the direction sought with a large enough effect; inconclusive means small, poorly fitted or top-dose-only effect, or another doubt; inactive means no such curve, though single readings can be large; an effect the other way counts as inactive or inconclusive. Potency means the concentration at half of the fitted maximal effect.
SMILES,Cruzain noTriton,Cruzain inh Det
Cc1cccc(NS(=O)(=O)c2ccc3c(c2)C(C)(C)C(=O)N3C)c1,-7%,-3%
CCOC(=O)c1[nH]c2ccc(Cl)cc2c1NC(=O)c1nonc1C,10µM*,-2%
O=C(NC(=S)Nc1cccc(Cl)c1N1CCCCC1)c1ccc2c(c1)OCCO2,13µM*,-1%
Cc1nn2c(NCCCN3CCOCC3)c3c(nc2c1-c1ccccc1)CCC3,-5%,-2%
COc1ccc(Nc2ncnc3c2cnn3-c2ccc(C)cc2C)cc1,0%,-3%
O=C1c2ccccc2C(=O)C1(c1ccccc1)N1CCN(c2cccc(Cl)c2)CC1,-25%,2%
CC1=NOC(=O)/C1=C\c1ccc(-c2cccc(Cl)c2)o1,?,-22%
CCc1ccc(N2CSC3=C(C#N)C(c4cccs4)CC(=O)N3C2)cc1 (stereo not drawn),?,-8%
COc1ccc(-n2c(Cc3ccccc3)nnc2SCc2nc(-c3cccs3)no2)cc1,-9%,-7%
CCOC(=O)c1cnn(-c2nc(SC)nc3sc4c(c23)CCC4)c1N,7.9µM*,1%
O=C(Nc1ccc(O)c(-c2nc3ccccc3s2)c1)c1cc(=O)c2ccccc2o1,?,-14%
Nc1nc(-c2ccccc2)c(-c2ccccc2)c(-c2nc(N)nc(-c3ccccc3)c2-c2ccccc2)n1,-1%,2%
Cc1noc(C)c1-c1nc(N(C)C)c2ccccc2n1,9%,7%
Cc1nc(C(=O)Nc2cccc(Cl)c2)nn1-c1cc(OC(C)C)c(Cl)cc1Cl,?,-1%
CCOc1ccc(C(=O)Nc2ccc(OCc3cc(=O)n4cccc(C)c4n3)cc2)cc1,14%,1%
COC(=O)c1ccccc1NC(=O)c1ccc(-c2ccc(Br)cc2)o1,7.9µM*,-13%
O=C(COc1ccccc1Cl)Nc1cc(-c2ccccc2F)nn1-c1ccccc1,3%,4%
CC1=C(C(=O)Nc2ccccc2)C(c2cc(Br)ccc2F)n2ncc(C(=O)Nc3ccccc3)c2N1 (stereo not drawn),20µM*,-4%
Cc1ccc(NC(=O)C2CCN(S(=O)(=O)c3cccc4nonc34)CC2)c(Cl)c1,-16%,-2%
Cc1c(C(=O)NCC2COc3ccccc3O2)oc2ccc(S(=O)(=O)N3CC(C)CC(C)C3)cc12 (stereo not drawn),20µM*,2%
Cc1ccc(-c2nc3cc(NC(=O)c4cc(Br)ccc4Cl)ccc3o2)cc1,-26%,-1%
O=S(=O)(O)c1ccc(-c2nnc(-c3ccccn3)nc2-c2ccc(S(=O)(=O)O)o2)o1,4%,-1%
CCCOc1ccc(/C=N/Nc2ccccc2[N+](=O)[O-])c(O)c1,10µM*,-6%
COc1ccc(-c2noc(CSc3nc4ccccc4c(=O)n3-c3ccc(C)cc3)n2)cc1,16µM*,5%
Cc1ccc(C(=O)c2no[n+]([O-])c2C(=O)c2ccc(C)cc2)cc1,25µM*,?
SMILES,Cruzain noTriton,Cruzain inh Det
CCc1c(C)sc2c1CCN(C(=O)Nc1ccc(F)c(Cl)c1)C2c1ccc(F)cc1 (stereo not drawn),10µM*,-1%
COC(=O)c1c(NC(=O)C2c3ccccc3Oc3ccccc32)sc(C)c1C,25µM*,0%
Cc1cccc(C)c1Nc1nnc(SCc2nc3ccccc3s2)s1,32µM*,-8%
CC(C)C1C(=O)Nc2ccc(S(=O)(=O)NCCc3ccc(Cl)cc3)cc21 (stereo not drawn),-2%,-7%
O=C(Nc1nc(-c2cccs2)cs1)c1ccc(S(=O)(=O)N2CCCC2)cc1,-17%,2%
CC1(C)S[C@@H]2[C@H](NC(=O)[C@@H](N)c3ccccc3)C(=O)N2[C@H]1C(=O)O[C@H]1OC(=O)c2ccccc21,-21%,2%
Cc1cc(C)n(-c2nc3ccccc3nc2Nc2ccc(Cl)c(C(=O)OC(C)C)c2)n1,5%,0%
Cc1ccccc1Cn1c(SCc2ccc(C(=O)NCCc3ccccc3)cc2)nc2ccncc21,2%,-9%
COc1ccc(/C=N/OC/C(O)=C(\C#N)c2nc3ccccc3[nH]2)cc1OC,-6%,-5%
Cc1ccc(/C=C/C(=O)Nc2nc3ccccc3[nH]2)cc1,25µM*,3%
Cc1ccc2c(c1)NC(c1cccnc1)=NC(c1ccc(F)cc1)=N2,5%,-4%
CC(=O)N1CCCc2cc(S(=O)(=O)N3CCC(C(=O)N(Cc4ccccc4)C(C)C)CC3)ccc21,?,-2%
COc1cccc(CNC(=O)C2CCCN(c3nnc(-n4c(C)ccc4C)s3)C2)c1OC (stereo not drawn),12%,-5%
O=C(CNc1cc(S(=O)(=O)N2CCCC2)ccc1OCC(F)(F)F)Nc1ccc(SC(F)F)cc1,16µM*,-8%
CC(=O)Nc1cc(NC(C)=O)cc(-c2nc3ccccc3[nH]2)c1,-3%,-2%
CCCCOc1ccc(C2=NC(c3ccccc3)=Nc3ccc(OC)cc3N2)cc1,7%,-1%
COC(=O)c1ccc(NC(=O)CSc2nnc(COc3c(C)cccc3C)o2)cc1,25µM*,5%
O=C(CSc1nccn1-c1cccc(Cl)c1)Nc1cccc(C(F)(F)F)c1,10%,-10%
CCCOc1ccc(C(=O)Nc2ccc(N3CCN(C(C)=O)CC3)cc2)cc1,?,-3%
Cc1ccc(-n2c(SCC(=O)Nc3cccc(Cl)c3)nc3n[nH]c(C)c3c2=N)cc1,-5%,-1%
O=C(Nc1ccc(N2CCCCC2)cc1)c1ccccc1,-6%,-1%
CC(=O)NCC(=O)OCC(=O)c1ccc(C)c(C)c1,9%,5%
Cc1ccccc1OCc1nnc(SCC(=O)Nc2ccc3c(c2)oc2ccccc23)n1C,20µM*,1%
COc1ccc(-c2noc(Cn3c(=O)c4ccccc4n(CC(=O)Nc4cccc(C(F)(F)F)c4)c3=O)n2)cc1,16µM*,-3%
Cc1ccc(C(=O)C(C(=O)/C=C/c2ccccc2)=C2SCCCS2)cc1,25µM*,-8%
SMILES,Cruzain noTriton,Cruzain inh Det
CCCCOc1ccc(S(=O)(=O)Nc2ccc(NC(C)=O)cc2)cc1,-5%,-9%
CCOC(=O)N1CCc2c(sc3c2c(=O)n(CCc2ccccc2)c(=O)n3CC(=O)Nc2ccccc2C)C1,-6%,1%
Cc1cc(/C=N\NC(=O)CC(=O)NC2CCCCC2)c(C)n1-c1ccc(Cl)c(Cl)c1,-2%,-6%
COC(=O)[C@H]1C(=O)[C@H](C(=O)OC)[C@@H]2CC[C@H]1N2C,-1%,-1%
CCOc1ccc(C2C(C(=O)Nc3ccc(OC)cc3)=C(C)Nc3nc(SCc4ccc(Cl)cc4)nn32)cc1 (stereo not drawn),11%,4%
C[C@]12CCC3c4ccc(O)cc4CCC3C1CCC2OC(=O)CCC1CCCC1 (stereo partly drawn),-28%,4%
CCc1nnc(NC(=O)CCc2ccc(C)o2)s1,-3%,1%
Cc1ccc2oc(-c3cc(NC(=O)c4ccco4)ccc3Cl)nc2c1,0%,-11%
Cc1ccc(S(=O)(=O)N(CCc2ccccc2)CC(=O)Nc2cc(C)ccc2C)cc1,4%,1%
O=C(Nc1cccc(C(F)(F)F)c1)c1ccc2nc(-c3ccco3)c(-c3ccco3)nc2c1,?,14µM*
Cc1ccccc1NC(C)C(=O)N/N=C/c1ccccc1OCc1cccc(Br)c1 (stereo not drawn),32µM*,0%
COc1ccc(C[C@H](O)CN2CCOCC2)cc1,2%,4%
O=c1c2[nH]c3ccc(Cl)cc3c2ncn1CCN1CCCCC1,-12%,-5%
NC1=NC([S][Hg][c]2ccc(N)cc2)c2ncn([C@@H]3O[C@H](CO)[C@@H](O)[C@@H]3O)c2N1 (stereo partly drawn),22%,9%
Cc1nn2c(N)c(C#N)cnc2c1-c1ccc(Cl)cc1,25µM*,6%
COc1cc2c(cc1NC(=O)C(C)OC(=O)/C=C/c1ccc(OC(F)F)cc1)oc1ccccc12 (stereo not drawn),32µM*,0%
CN(C)c1cccc(C(=O)OCc2cc(=O)oc3cc(O)ccc23)c1,-7%,-15%
CCOc1ccc2c(c1)c(=O)c(C(=O)c1ccc(C)cc1)cn2Cc1ccccc1OC,5%,-1%
C/C1=C2N=C(/C=C3N=C(/C(C)=C4\[N-]C(C)(C5N=C1C(C)(CCC(=O)NCC(C)OP(=O)([O-])O[C@H]1C(O)C(n6cnc7cc(C)c(C)cc76)O[C@@H]1CO)C5CC(N)=O)C(C)(CC(N)=O)C4CCC(N)=O)C(C)(CC(N)=O)C\3CCC(N)=O)C(C)(C)C/2CCC(N)=O.[CH2-]C1OC(n2cnc3c(N)ncnc32)C(O)C1O.[Co] (stereo partly drawn),13µM*,10µM*
